This is a sample that favours compounds with a hit; in the whole collection about 3.7% have one here.
TCR activator: activators of T cell receptors. primary human leukocytes, anti-CD3, IL-2 HTRF, 48 h. Potency, µM (doses to about 9.22 µM), for the others: at the highest dose activation of IL-2 secretion, most hits filed as activators. 330,000 tested, under 10 active; further: % of control where 0% means no effect
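Readout: HTRF IL-2, Eu-cryptate/d2 antibody pair, 320nm excitation, 665nm emission. Stimulus: a-CD3 beads, no co-stimulation. Cells: primary human leukocytes. Exposure: 48 hr with compound.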
PLK1 PBD inh: blocks phosphopeptide binding to human PLK1 polo-box domain; Plk1 PBD binding of FITC phosphopeptide, fluorescence polarization; Potency, µM, for inactives: max response, negative = inhibition, hits mostly inhibitors; 360,000 tested, 2.8% active; AID 720504; further: potency means the concentration at half of the fitted maximal effect; series mostly up to about 57 µM; on the % scale 0 is the no-effect control and ±100 the full control effect; nearly all actives have a fitted effect of over 65% in size
Target sequence (P53350 whole entry, looked up, the tested form may be a part): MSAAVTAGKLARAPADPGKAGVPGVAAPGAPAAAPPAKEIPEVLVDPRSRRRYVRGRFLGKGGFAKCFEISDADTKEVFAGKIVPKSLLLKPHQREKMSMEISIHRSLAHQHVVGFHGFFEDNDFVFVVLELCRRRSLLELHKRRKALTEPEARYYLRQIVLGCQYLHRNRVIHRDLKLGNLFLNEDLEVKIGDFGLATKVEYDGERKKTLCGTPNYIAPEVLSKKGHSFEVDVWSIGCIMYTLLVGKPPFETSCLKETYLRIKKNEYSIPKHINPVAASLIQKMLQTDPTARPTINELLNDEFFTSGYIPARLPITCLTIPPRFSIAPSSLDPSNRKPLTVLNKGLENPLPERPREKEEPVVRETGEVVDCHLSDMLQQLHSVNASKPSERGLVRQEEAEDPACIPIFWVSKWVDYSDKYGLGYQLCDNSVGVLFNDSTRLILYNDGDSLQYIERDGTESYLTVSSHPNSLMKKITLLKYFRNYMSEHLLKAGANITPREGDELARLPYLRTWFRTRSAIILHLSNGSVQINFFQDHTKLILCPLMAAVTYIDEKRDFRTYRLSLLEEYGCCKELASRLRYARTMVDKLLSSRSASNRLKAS
WRN helicase inh: WRN helicase (human) inhibition | Q14191 | WRN helicase unwinding, fluorescent forked duplex, kinetic | Potency, µM (top dose mostly 114 µM), without a hit: top-dose activity change, negative = inhibition, usual class: inhibitors | 360,000 tested, 0.46% active | AID 651768; further: potency means the concentration at half of the fitted maximal effect; on the % scale 0 is the no-effect control and ±100 the full control effect; nearly all actives have a fitted effect of over 55% in size
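Enzyme (20 nM final) and test compound sit together 15 min at room temperature before substrate addition. Substrate is a single-forked duplex oligonucleotide (100 nM) labelled with fluorophore and quencher, with 2 mM ATP; helicase unwinding raises red fluorescence, read kinetically.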
FEN1 inh: inhibitors of human flap endonuclease 1; 390,000 tested, 0.35% active; Potency, µM (titrated, usually from 114 µM), without a hit: at the highest dose activity change, negative = inhibition, hits mostly inhibitors; AID 588795; P39748; Recombinant FEN1 flap cleavage, fluorescence, 15 min; further: potency means the concentration at half of the fitted maximal effect; on the % scale 0 is the no-effect control and ±100 the full control effect; nearly all actives have a fitted effect of over 65% in size
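Steps: FEN1 (10 nM) dispensed; compound added by pin tool; 15 min at room temperature; substrate added to 50 nM final; reads at 0 min and 15 min; data normalized and fitted (four-parameter Hill).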
VDR inh: blocks the human vitamin D receptor. Potency, µM, for the others: max response, negative = inhibition, usual class: inhibitors. 400,000 tested, 0.93% active. P11473. AID 504847. VDR-SRC2-3 peptide fluorescence polarization, 2 h; further: potency means the concentration at half of the fitted maximal effect; on the % scale 0 is the no-effect control and ±100 the full control effect
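The screen uses fluorescence polarization to detect compounds that interfere with recruitment of the SRC2-3 coactivator peptide to VDR; plates are read after 2 h at room temperature.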
PI5P4Ka inh: inhibitors of human PI5P4K alpha; P48426; PI5P4Kalpha enzyme, ADP-Glo luminescence, 60 min; stronger effect = lower value; max response, %; 330,000 tested, 1.2% active; AID 652105; active means max response of -50% or lower; inconclusive means between -30% and -50%; inactive means -30% or higher; further: value at the top dose of about 77 µM; on the % scale 0 is the no-effect control and ±100 the full control effect
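Single end-point luminescence (ADP-Glo) quantified ADP from PI5P4Kalpha turnover; ATP 5 microM final, 1 h at RT, 0.1% CHAPS and 0.28 mM EGTA in HEPES pH 7.4.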
* hit, by the source's call; ? = inconclusive; . = no result given; [ ] = dose if it differs, or a comment. Unless noted, the call rests on the fitted dose curve; in most records, active means well fitted curve in the direction sought with a large enough effect; inconclusive means small, poorly fitted or top-dose-only effect, or another doubt; inactive means no such curve, though single readings can be large; an effect the other way counts as inactive or inconclusive.

SMILES	TCR activator	PLK1 PBD inh	WRN helicase inh	FEN1 inh	VDR inh	PI5P4Ka inh
Cc1ccccc1CCNC(=O)C1CCC(=O)N(CCc2cccc(F)c2)C1 (centres undefined)	6%	30µM*	2%	-6%	1%	-4
COC(=O)c1cc(NC(=O)c2cc3sccc3n2Cc2ccc(Cl)cc2)cc(C(=O)OC)c1	.	.	.	-4%	-3%	.
CCOC(=O)C1=C(C)NC(=S)NC1c1ccc(-c2cccc(Cl)c2C)o1 (centres undefined)	2%	?	-22%	-9%	79µM*	-4
CCOc1ccc(C(c2c(O)cc(C)n(Cc3ccco3)c2=O)N2CCN(c3ccccc3)CC2)cc1 (centres undefined)	.	.	.	-8%	?	.
Cc1ccc(N2CC(NC(=O)CCc3ccccc3)CC2=O)cc1 (centres undefined)	.	.	.	18%	6%	.
Cc1ccc(NC(=O)CN2C(=O)S/C(=C\c3cc(C)n(-c4ccc(C(=O)O)cc4)c3C)C2=O)cc1	.	27µM*	-10%	?	-8%	?
O=C(CSc1nc(-c2ccc(Cl)cc2)nc2c1Cc1ccccc1O2)N1CCCCC1	.	.	.	22%	-12%	.
C=CCOc1c(Br)cc(CNn2cn[nH]c2=S)cc1OC	2%	-15%	-3%	-12%	-16%	-8
COc1cccc(/C=N/NC(=O)CNC(=O)c2ccc3c(c2)OCCO3)c1O	-5%[46.1 µM]	-2%	-24%[57.1 µM]	-1%	?	-6
CC1=C(C(=O)Nc2ccc(C)cc2C)C(c2ccc([N+](=O)[O-])cc2)n2ncc(C(=O)Nc3ccc(F)cc3)c2N1 (centres undefined)	.	.	.	-4%	-5%	.
CCCCn1c(=O)c2oc3ccccc3c2n(CC(=O)Nc2ccc(CC)cc2)c1=O	.	.	.	1%	3%	.
CCOC(=O)COc1ccc(C)cc1C(=O)c1ccn2nc(-c3ccc(C)cc3)cc2n1	.	.	.	6%	-10%	.
CCc1ccccc1NC(=O)CCS(=O)(=O)c1ccc(Br)cc1	3%	-8%	-9%	-7%	-10%	-2
O=c1ccc2cc3c4c(c2o1)CCCN4CCC3	0%	17µM*	-20%	-21%	2%	2
Brc1cccc[n+]1CCCCCC[n+]1ccccc1Br	.	.	.	79µM*	.	.
O=C(Nc1ccccc1C(F)(F)F)C1(S(=O)(=O)c2ccc(Cl)cc2)CC1	.	.	.	-13%	-5%	.
O=C(Nc1ccccc1C(F)(F)F)NC1(C(=O)N2CCOCC2)CCCCC1	-7%	6.7µM*	?	-11%	?	-88*
COc1ccc(C)cc1Nc1nc(C)nc2sc(C)cc12	1%	30µM*	-11%	-18%	?	-3
O=C(CSc1nnc(-c2ccc(F)cc2)o1)N1CCCc2ccccc21	.	.	.	-19%	-17%	.
O=C(COc1ccc(/C=N/NC(=O)c2ccncc2)cc1)Nc1ccccc1	-2%	-12%	-21%	1%	-8%	1
COc1ccc(OC)c(NC(=O)c2ccc3c(c2)c(C)c(C)n3Cc2ccc(F)cc2)c1	.	.	.	5%	-5%	.
Cc1ccsc1C(=O)OCC(=O)NC1CCCCC1C (centres undefined)	-1%	-4%	3%	-2%	1%	10
Cc1c(O)ccc2c(CC(=O)N[C@@H](Cc3ccc(O)cc3)C(=O)O)cc(=O)oc12	-18%	-18%	-4%	17%	13%	1
O=c1c(-c2ccccc2)nc2cnc(Nc3ccccc3)nc2n1Cc1cccs1	.	.	.	.	-2%	.
O=C(C[N+]1(CCO)CCOCC1)c1cccc2ccccc12	.	.	.	-10%	.	.
SMILES	TCR activator	PLK1 PBD inh	WRN helicase inh	FEN1 inh	VDR inh	PI5P4Ka inh
CCCOc1ccccc1C(=O)N(Cc1ccco1)C1CCS(=O)(=O)C1 (centres undefined)	5%	30µM*	10%	-3%	-11%	-22
COc1cc2nc(CCc3nc4cc(OC)c(OC)cc4[nH]3)[nH]c2cc1OC	.	.	.	-34%	.	.
CC(Oc1ccccc1)C(=O)N[C@@H]1C(=O)N2C(C(=O)OCC3CCCCC3)C(C)(C)S[C@H]12 (some centres undefined)	.	.	.	-13%	.	.
N#CC1(NC(=O)COC(=O)c2cc(O)c3ccccc3c2O)CCCCC1	-1%	6.7µM*	?	?	45µM*	?
COc1ccc(NC(=O)C2CCCN2C(=O)NCc2ccccc2)cc1 (centres undefined)	-8%	15µM*	5%	4%	71µM*	?
Cc1ccccc1Cn1cnc2c(nnn2Cc2ccc(F)cc2)c1=O	-7%	-4%	-3%	-4%	89µM*	.
O=C1NN(c2ccccc2)C(=O)/C1=C\c1ccc(-c2cc([N+](=O)[O-])ccc2O)o1	3%	?	-20%[11.6 µM]	?	-2%	-69*
Cn1c2ccccc2c(=O)c2c(=O)n(C3CCCCC3)c(-c3cccs3)nc21	-4%	-10%	-14%[57.1 µM]	56µM*	3%	.
COc1ccccc1N(C(=O)CCl)c1cn(C(C)=O)c2ccccc12	2%	-10%	-3%	8%	6%	5
CC(=O)N1CCc2cc(S(=O)(=O)C(C)CC(=O)Nc3ccc(Br)c(C)c3)ccc21 (centres undefined)	.	.	.	12%	4%	.
O=C(NC(=S)Nc1ccc(CN2CCCCC2)cc1)c1cccc(OCc2ccccc2)c1	5%	-9%	-4%	-5%	-24%	2
O=C(Nc1ccc(C(=O)N2CCCCC2)cc1)c1ccc(Br)cc1	-2%	1%	-4%	-11%	-2%	-5
CCOC(=O)c1c(NC(=S)NCC2CCCO2)sc(C)c1C (centres undefined)	0%	12µM*	-11%	1%	89µM*	-11
CCOC(=O)/C(=C\c1cccnc1)C(=O)c1cc(C(C)=O)c(Nc2ccccc2)s1	0%	?	-32%	-12%	7.9µM*	-8
COc1cc(/C=C2\C(=N)N3N=C(S(C)(=O)=O)SC3=NC2=O)ccc1OS(=O)(=O)c1ccc(C)cc1	6%	24µM*	-24%[11.6 µM]	-15%	?	-80*
Cc1ccc(SCc2nc(-c3ccncc3)no2)cc1	-5%	3µM*	-19%	-6%	-19%	?
O=C1NC(=O)C2C3C=CC(C3)C12 (centres undefined)	.	.	.	.	4%	.
COc1ccc(/C=C2\SC(=S)N(CCCC(=O)NNC(=O)c3ccccc3O)C2=O)cc1	-3%	24µM*	-11%[57.1 µM]	-3%	-2%	14
CCc1cccc(NS(=O)(=O)c2ccc3c(c2)N(CC(=O)OC)C(=O)CS3)c1	.	.	.	-3%	3%	.
Cc1c(CCC(=O)O)c(=O)oc2c(C)c3occ(-c4ccc(Cl)cc4)c3cc12	3%	30µM*	56µM*	?	?	-17
CNC(=S)NNC(=O)c1cccc(C(F)(F)F)c1	1%	-12%	9%	0%	-2%	.
CSc1ccccc1NC(=O)c1ccc([N+](=O)[O-])cc1	12%	24µM*	-7%	7%	?	-21
COc1ccc(-n2cccc2/C=C/[N+](=O)[O-])cc1	5%	27µM*	-28%	6%	?	?
O=C(O)Cn1cc(/C=C2/SC(=O)N(CC(=O)N3CCCCCC3)C2=O)c2ccccc21	2%	27µM*	0%	9%	?	-22
Cc1ccc(C2CC(=O)NC(SCCC(C)C)=C2C#N)cc1 (centres undefined)	-1%	13µM*	6%	-8%	-17%	-6
COc1cc([N+](=O)[O-])ccc1NC(=S)NC(=O)CC(C)(C)C	-5%	27µM*	0%	4%	-2%	-1
